The list is not random: actives were taken first. Their share in the collection is about 10%.
ALDH1A1 inh – inhibitors of human aldehyde dehydrogenase 1A1; P00352; Purified ALDH1A1, NADH fluorescence, propionaldehyde substrate; Potency, µM (titrated, usually from 75.3 µM), without a hit: at the highest dose activity, negative = inhibition, most hits filed as inhibitors; 7.3% of 220,000 active;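 also: potency is read from the fitted curve at half-maximal effect; plate controls were no enzyme wells and a reference inhibitor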
Target sequence (P00352 whole entry, looked up): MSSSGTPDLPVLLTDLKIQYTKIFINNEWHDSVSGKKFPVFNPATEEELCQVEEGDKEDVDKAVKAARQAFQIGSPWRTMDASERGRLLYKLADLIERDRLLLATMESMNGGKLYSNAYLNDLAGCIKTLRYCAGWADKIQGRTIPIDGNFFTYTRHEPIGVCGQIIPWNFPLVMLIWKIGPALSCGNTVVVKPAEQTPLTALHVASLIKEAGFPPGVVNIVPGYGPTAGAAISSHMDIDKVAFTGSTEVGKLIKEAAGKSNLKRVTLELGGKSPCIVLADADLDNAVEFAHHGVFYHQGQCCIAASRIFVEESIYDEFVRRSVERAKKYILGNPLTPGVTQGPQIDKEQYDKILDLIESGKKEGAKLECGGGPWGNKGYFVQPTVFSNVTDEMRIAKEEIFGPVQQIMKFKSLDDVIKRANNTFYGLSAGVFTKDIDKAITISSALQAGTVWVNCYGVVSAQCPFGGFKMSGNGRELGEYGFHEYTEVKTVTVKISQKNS
LMNA splice mod – LMNA splicing modulation. HeLa LMNA splicing GFP/RFP minigene ratio, 48 h. Potency, µM (series often up to 46.1 µM), for inactives: top-dose ratio change, negative = inhibition, usual class: inhibitors. 0.01% of 200,000 active. AID 1487; active = well fitted inhibition curve with a large enough effect in the signal ratio, with a control signal flat, not every such curve was filed as active; inconclusive = small, poorly fitted or top-dose-only effect, or effect the other way, or a change in a side signal; the % refers to the signal ratio; also: potency is read from the fitted curve at half-maximal effect
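S3 HeLa stable clones carrying a lamin A-EGFP splicing minigene plus DsRed2 were seeded at 600 cells/well in Opti-MEM with 2% FBS, pin-dosed and incubated 48 h at 37°C. Acumen cytometry (488 nm) gave the GFP/RFP total-intensity ratio.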
PNC inhibitor – blocks assembly of the perinucleolar compartment. PC3M PTB-GFP, PNC prevalence imaging, 16 h; hits give low values. activity change (PNC), negative = inhibition, % at 10 µM. 3.1% of 140,000 active. AID 2417;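 active = readout at or below -70, meaning at least 70% loss of cells showing the perinucleolar compartment, a nuclear body marking cancer cells; inconclusive = readout between -30 and a set limit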;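 also: plate controls were DMSO wells for no effect and camptothecin positive control wells for full effect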
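Compounds are pinned in duplicate onto adhered PC3M cells stably expressing GFP-tagged PTB and incubated 16 h at 37 C. Cells are then fixed, nuclei stained with Hoechst, and PNC-positive cells counted.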
Luc counter – blocks Kinase-Glo luciferase, a counter-screen artifact; Q27757; Kinase-Glo luciferase, ATP luminescence, 8 min; Potency, µM (top dose mostly 38.3 µM), for the others: at the top dose activity change, negative = inhibition, hits mostly inhibitors; 0.28% of 200,000 active; active = well fitted inhibition curve with a large enough effect; inconclusive = small, poorly fitted or top-dose-only effect; also: potency is read from the fitted curve at half-maximal effect; nearly all actives have a fitted effect of over 60% in size
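Compounds were added to a substrate mix at pH 7.2 (50 mM imidazole, 10 uM ATP, within the enzyme's linear range), followed by Kinase-Glo detection reagent; luminescence was measured after 8 minutes at ambient temperature.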
HPGD inh – blocks human HPGD enzyme activity | purified HPGD, NADH fluorescence kinetic, PGE2 substrate | Potency, µM, for inactives: top-dose activity change, negative = inhibition, actives largely listed as inhibitors | 4.3% of 150,000 active | AID 894; also: potency is read from the fitted curve at half-maximal effect
Target sequence (P15428 whole entry, looked up): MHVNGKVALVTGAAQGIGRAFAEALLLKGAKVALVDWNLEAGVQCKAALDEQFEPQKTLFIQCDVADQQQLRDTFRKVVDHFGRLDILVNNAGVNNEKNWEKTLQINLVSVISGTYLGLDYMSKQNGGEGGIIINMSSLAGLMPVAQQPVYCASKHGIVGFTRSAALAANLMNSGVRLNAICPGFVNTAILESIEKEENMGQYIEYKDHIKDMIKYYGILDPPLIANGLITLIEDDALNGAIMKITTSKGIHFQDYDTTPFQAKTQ
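NADH formation kinetics: reaction with 30 uM PGE2 and 1 mM NAD+ (final), 20 nM enzyme, Tris-HCl pH 8 with Tween 20, after 15 min compound preincubation at room temperature. Fluorescence change, last versus first of five reads.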
* marks the source's active call; other numbers are inactive results; ? = inconclusive; . = no result shown; [ ] = dose if it differs, or a comment. Unless noted, calls follow the shape of the dose curve; as a rule, active = well fitted inhibition curve with a large enough effect (not every such curve was filed as active); inconclusive = small, poorly fitted or top-dose-only effect, or another doubt; inactive = no such curve, though single readings can be large or run the other way. Unless noted, % is scaled to controls: 0 for no effect and ±100 for the full control effect.

SMILES	ALDH1A1 inh	LMNA splice mod	PNC inhibitor	Luc counter	HPGD inh
O=C(CSc1cn(Cc2ccccc2)c2ccccc12)Nc1nccs1	14.1µM*	7.0%	-27.2	-1.7%	-10.4%
COc1ccc(NC(=O)CN2CCN(C3CCCCC3)C(=O)C2=O)cc1	.	-13.3%[46 µM]	.	.	.
CCc1ccc(NC2CC(=O)N(CCc3ccc(OC)c(OC)c3)C2=O)cc1 (stereo not drawn)	3.16µM*	?	.	-0.8%	.
CCc1ccccc1NC(=O)C(=O)NCCc1sc(-c2cccc(C)c2)nc1C	.	13.2%[46 µM]	.	.	.
CCCCn1c(SCC(=O)NCc2ccc(C)cc2)nc2c(sc3ccccc32)c1=O	.	5.0%[46 µM]	.	.	.
CCOC(=O)CSc1nc(C2CC2)cc(-c2ccc(Cl)cc2)c1C#N	31.6µM*	4.1%	?	-0.5%	?
CCOC(=O)N1CCC(NC(=O)C2CCCN(C(=O)c3cc4sccc4n3C)C2)CC1 (stereo not drawn)	?	?	0.7	2.3%	-1.7%
O=C(NCC(c1ccc2c(c1)OCO2)N1CCN(c2ccccc2)CC1)C(=O)Nc1cccc(F)c1 (stereo not drawn)	.	5.0%[46 µM]	.	.	.
Cc1cc(C(=O)CN2C(=O)c3ccccc3S2(=O)=O)c(C)n1-c1ccccc1	?	8.1%	27.9	-1.1%	-7.6%
CC(=O)OC[C@@H]1O[C@@H](O/N=C2/C[C@@H](O)[C@@H](O)[C@@H]3[C@H]4C(=O)N(c5ccc(F)cc5F)C(=O)[C@@H]4CC[C@@H]23)[C@H](OC(C)=O)[C@H](OC(C)=O)[C@@H]1OC(C)=O	-10.9%[13.5 µM]	.	.	.	.
Cc1c2cccc(Sc3ccccc3)c2c2c3c(cccc13)[S+](c1ccccc1)C2 (stereo not drawn)	-10.5%[13.5 µM]	.	.	-7.0%[7.66 µM]	-8.5%
Cc1ccc(S(=O)(=O)Cc2ccc(C(=O)NCc3ccc4c(c3)OCO4)o2)cc1	10µM*	-11.6%	-107.0*	1.0%	-13.4%
COC(=O)N1CCC2(CCN(Cc3cc(C(F)(F)F)cc(C(F)(F)F)c3)CC2)CC1	-17.1%	.	.	-6.3%	-8.4%
O=C(CSc1ccccn1)N/N=C/C=C/c1ccccc1	6.2%	?	3.0	-0.8%	20µM*
COc1ccc(-n2c(O)c(/C=N/NS(=O)(=O)c3ccc(C)c([N+](=O)[O-])c3)c3ccccc3c2=O)cc1OC	?	?	.	-3.5%	.
Cc1cc(NC(=O)Cn2c(=O)oc3cc(S(=O)(=O)N4CCCC4)ccc32)ccc1Br	.	-19.7%[46 µM]	.	.	.
CCn1c(SCC(N)=O)nc2sc3c(c2c1=O)CCCC3	?	-7.9%	16.4	-0.1%	-15.7%
COc1ccc(NC(=O)CSc2nnc(-c3ccccc3C)n2N)cc1	12.6µM*	?	-13.4	-6.4%	?
Cc1ccc(NC(=O)COC(=O)CCC(=O)c2ccc(C(C)(C)C)cc2)c([N+](=O)[O-])c1	0.501µM*	10.1%	14.1	0.0%	-20.5%
Cc1[nH][nH]c(=O)c1C(c1ccc(-c2ccc(C(=O)O)cc2)o1)c1c(C)[nH][nH]c1=O	?	21.7%[46 µM]	.	?	.
c1ccc(-n2nnnc2SCc2ccccn2)cc1	?	-7.9%	25.2	22.2%	-7.2%
Cn1cnnc1SCc1ccccc1	4.5%	13.3%	11.2	-5.0%	-4.6%
O=C(c1cc(Br)ccc1O)c1cc(Br)ccc1O	-2.0%[13.5 µM]	.	.	-3.1%[7.66 µM]	2.82µM*
Cc1ccc(/C=N/c2sc3c(c2C#N)CCC3)o1	10µM*	6.0%	75.5	11.2µM*	15.8µM*
CCOc1ccc(NC(=S)N/N=C(\C)Cc2ccc(OC)cc2)cc1	-3.3%	-19.3%	64.1	-4.5%	?
SMILES	ALDH1A1 inh	LMNA splice mod	PNC inhibitor	Luc counter	HPGD inh
N[C@@H](CSS(=O)(=O)O)C(=O)O	-1.4%	.	.	1.5%	28.2µM*
COC(=O)[C@@]1(Cc2ccc(F)cc2)[C@H]2c3cc(C(=O)N4CCCC4)n(CC4CC4)c3C[C@H]2CN1C(=O)c1ccccc1	4.0%	.	.	-2.9%	-10.5%
COc1ccccc1N1CCN(C(=O)CSc2nnc(NC(=O)C(C)C)s2)CC1	8.91µM*	?	.	-1.6%	.
COc1ccc(C(=O)N2CCc3cc(OC)c(OC)cc3C2COc2ccccc2OC)cc1 (stereo not drawn)	.	-1.6%[46 µM]	.	.	.
CC1(C)Cc2nc3sc4c(OCc5ccccc5)ncnc4c3cc2CO1	?	4.8%	93.1	-1.2%	-10.5%
COCC(=O)N(Cc1cc2ccccc2[nH]c1=O)c1ccc(OC)cc1	31.6µM*	3.6%	-16.2	1.2%	-20.4%
CCOc1ccc(N2C(=O)C(Cl)=C(Nc3ccccc3O)C2=O)cc1	14.1µM*	-11.7%	-16.9	-1.3%	25.1µM*
NCCC[C@@H](CC(=O)N[C@@H]1CCNC[C@H]1C(=O)N[C@H](CC(=O)N[C@@H](CCC(=O)O)CC(=O)O)Cc1ccccc1)NC(=O)C[C@H](CO)NC(=O)[C@@H]1CCCC[C@H]1N	1.2%	.	.	-1.3%	-9.9%
COc1ccccc1OCC(=O)NCCS(=O)(=O)N1CCN(c2ccccc2OC)CC1	.	-6.7%[46 µM]	.	.	.
Cc1noc(C)c1-c1nc(NCc2cccs2)c2ccccc2n1	8.7%	-5.3%	.	.	.
CCCS(=O)(=O)c1nc(S(=O)(=O)c2ccc(C)cc2)c(NCc2ccccn2)s1	14.1µM*	.	.	.	.
CN(C)/C=C/c1onc(-c2c(Cl)cccc2Cl)c1C#N	12.6µM*	-4.0%[9.22 µM]	.	-2.6%	.
CC(=O)c1cccc(NC(=O)COC(=O)c2cccs2)c1	14.1µM*	?	.	-5.7%	.
O=C(CN1CCN(c2ccc(F)cc2)CC1)Nc1nnc(-c2ccccc2)s1	28.2µM*	-1.6%	?	0.2%	-8.2%
COc1ccc(OCC(=O)N2CCN(C(=O)COc3ccc(Br)cc3)CC2)cc1	-7.4%	-15.3%	-12.8	5.5%	-5.3%
c1cncc(-c2nn3c(Cn4nnc5ccccc54)nnc3s2)c1	7.08µM*	?	14.0	-5.8%	12.6µM*
CCOC(=O)N1CCN(C(=O)C2CC(=O)N(c3ccc(OC)cc3)C2c2ccc(OC)cc2)CC1 (stereo not drawn)	-1.9%	-3.9%	-100.0*	5.5%	-15.5%
O=c1ccc(Oc2nc(N3CCCCC3)nc(N3CCCCC3)n2)n[nH]1	?	-1.5%	-100.0*	-0.2%	-0.6%
Cc1cc(/C=N/O)c(C)n1-c1ccc(Br)cc1	8.91µM*	?	35.7	-1.1%	?
CN1/C(=C\C=C2/C(=O)Oc3ccccc3C2=O)C(C)(C)c2ccccc21	-0.6%	?	-90.5*	1.2%	-12.0%
CCc1ccc(CNC(=O)c2cnc(N3CCCCC3)c3ccccc23)cc1	.	-11.6%[46 µM]	.	.	.
Cc1cc(O)ccc1N/C=C/c1onc(C)c1[N+](=O)[O-]	11.9%	.	.	-10.5%	.
CCc1ccc(NC(=O)CSc2ccc3nc(-c4ccc(OC)cc4)cn3n2)cc1	.	26.5%[46 µM]	.	.	.
O=C(COC(=O)c1ccc(Cl)s1)c1cc2ccccc2o1	?	-5.9%	?	-5.3%	35.5µM*
Cc1noc(C)c1C(=O)N1CCC2(CC1)CN(c1cccc(-c3ccccc3)c1)C2	?	.	.	-1.3%	?
CCOc1ccc(Cc2onc3c2C(=O)CC(C)(C)C3)cc1OCC	8.91µM*	21.5%[46 µM]	.	2.8%	.
COc1cccc(CC2(CO)CCCN(Cc3ccc(C)s3)C2)c1 (stereo not drawn)	3.7%	.	.	.	.
CCOC(=O)c1c(-c2ccc(C)s2)csc1N	3.16µM*	.	.	-1.0%	.
